Test results: PubChem BioAssay AID1974 (The Scripps Research Institute Molecular Screening Center, 2009)
In all, about 300,000 compounds went through this assay and about 3,200 (1.1%) were called active.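 The calls were made as follows: active = inhibition above the campaign mean inhibition plus 3 SD (cut at about 35% in these data); inactive = the rest.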 What follows is part of a selection rich in actives, with near analogues and random picks from the rest.

The molecules below were run against Glutathione S-transferase omega-1 (Homo sapiens) (UniProt P78417) (assay: human GSTO1 enzyme inhibition – biochemical, fluorescence polarization, counter-screen for RBBP9 inhibitor project, primary screen (AID 1974;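 also: 0% = GSTO1-1 with DMSO and 100% = wells lacking GSTO1-1 enzyme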)). Details: recombinant GSTO1, activity-based probe fluorescence polarization; at 5.96 µM; hits give high values.
Glutathione S-transferase omega-1 (Homo sapiens), sequence (P78417 whole entry, looked up): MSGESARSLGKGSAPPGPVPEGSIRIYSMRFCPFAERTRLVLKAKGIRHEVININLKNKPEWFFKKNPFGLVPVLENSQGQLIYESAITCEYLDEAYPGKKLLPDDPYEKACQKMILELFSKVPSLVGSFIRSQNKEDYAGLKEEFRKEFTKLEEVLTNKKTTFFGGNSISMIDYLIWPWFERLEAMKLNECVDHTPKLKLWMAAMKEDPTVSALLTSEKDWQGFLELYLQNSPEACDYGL
In the case of Brc1ccc(CSc2ccc(-c3ccco3)nn2)cc1, the inhibition is reported as -3.33% (inactive).
In the case of O=C(COC(=O)CNS(=O)(=O)c1ccc(F)c(F)c1F)NC1CCCC1, the inhibition is reported as 14.3% (inactive).
O=c1[nH]c(/C=C/c2cccc(Br)c2)nc2ccccc12 was tested, and the inhibition was -7.5% (inactive).
OCCn1c(-c2ccccc2)csc1=Nc1ccccc1 was tested, and the inhibition was -1.25% (inactive).
Cc1n[nH]c(=O)c2c(NC(=O)CSc3ccccc3F)oc(C)c12 was tested, and the inhibition was -2.53% (inactive).
For CN(C)CCn1c2c(c(SCC(=O)Nc3ccccc3C(F)(F)F)nc1=O)CCCC2, the inhibition was -0.08% (inactive).
In the case of Cc1cccc(NS(=O)(=O)c2cc(Cl)ccc2Cl)n1, the inhibition is reported as -9.4% (inactive).
With CC(=O)CC(CC(=O)NC1CCCCC1)c1ccccc1 (stereo not given) the inhibition was 5.92% (inactive).
For Cc1ccc(S(=O)(=O)N(C)c2ccc(OCC(=O)OCC(=O)N(CC#N)c3ccccc3)cc2)cc1, the inhibition was 2.81% (inactive).
In the case of COc1ccc2oc(=O)c(C(=O)NCc3ccccn3)cc2c1, the inhibition is reported as 3.7% (inactive).
For O=C(CN1C(=O)NC2(CCCC2)C1=O)OCCOc1ccc(F)cc1, the inhibition was 8.87% (inactive).
In the case of O=C(c1cc(-c2ccc(Cl)s2)nc2ccccc12)N1CCOCC1, the inhibition is reported as -12.9% (inactive).
With COc1ccc(-c2csc(Cc3nc(O)cs3)n2)cc1 the inhibition was 8.36% (inactive).
With COC(=O)c1ccc(CSc2nncn2N)cc1 the inhibition was 61% (active).
COc1ccc(N2CCN(C(C)=C3C(=O)c4ccccc4C3=O)CC2)cc1 was tested, and the inhibition was 2.82% (inactive).
CC(=O)N(C1=C(Cl)C(=O)c2ccccc2C1=O)c1ccc(C(=O)O)cc1 was tested, and the inhibition was 79.7% (active).
O=C(NCCS(=O)(=O)N1CCN(c2ccccc2)CC1)c1ccco1 was tested, and the inhibition was 1.82% (inactive).
O=C1C(Cl)=C(N2CCOCC2)C(=O)N1c1ccccc1 was tested, and the inhibition was 3.26% (inactive).
In the case of S=c1[nH]nc(-c2ccc(Cl)cc2)n1CC1CCCO1 (stereo not given), the inhibition is reported as 6.47% (inactive).
With O=C(NCc1ccccn1)c1ccc2nc(-c3ccco3)c(-c3ccco3)nc2c1 the inhibition was 82.7% (active).
For CCOc1ccc(C(c2c(C)[nH][nH]c2=O)c2c(C)[nH][nH]c2=O)cc1OCC, the inhibition was 23.6% (inactive).
In the case of CCN(CCCNC(=O)c1ccc2c(c1)NC(=O)CN2C)c1cccc(C)c1, the inhibition is reported as 52.9% (active).
With COc1ccc2c(c1)[C@H]1[C@H](CO2)[C@H](c2ccccc2)[C@]2(C)C(=O)Nc3cc(F)c(F)cc3C(=O)N12 the inhibition was -3.75% (inactive).
With OCC[C@H]1C[C@H](O)[C@@H](O)[C@]2(CCc3ccccc3O2)O1 the inhibition was 3.69% (inactive).
COc1ccc2cc(S(=O)(=O)Nc3ccccn3)ccc2c1 was tested, and the inhibition was 2.15% (inactive).
